Experimental data from PubChem BioAssay (NCATS).
Inconclusive results are not listed. Active and inactive are the calls of the source. The call rests on the fitted dose curve; in most records, active means well fitted inhibition curve with a large enough effect; inconclusive means small, poorly fitted or top-dose-only effect; inactive means flat fitted curve, though single readings scatter.

Assays:
Assay in all cases: qHTS profiling for inhibitors of Plasmodium falciparum proliferation (AID 504749); further: nearly all actives have a fitted effect of over 60% in size
Details in all cases: P. falciparum in erythrocytes, SYBR Green DNA, 72 h; series mostly up to 28.7 µM
[1] = test system: CP260
In short: (§1)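 P. falciparum-infected erythrocytes (0.3% parasitemia, 2.5% hematocrit) incubated with compound 72 h at 37 C, 5% CO2. Parasite DNA detected by SYBR Green after lysis, overnight at room temperature; normalised to 0.29 uM artemisinin and DMSO.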

[2] = test system: CP262
In short: as §1

[3] = test system: CP265
In short: as §1

[4] = test system: CP266
In short: as §1

[5] = test system: CP268
In short: as §1

[6] = test system: CP269
In short: as §1

[7] = test system: CP286
In short: as §1

[8] = test system: CP291
In short: as §1

[9] = test system: CP297
In short: as §1

[10] = test system: CP305
In short: as §1

[11] = test system: CP315
In short: as §1

[12] = test system: CP325
In short: as §1

[13] = test system: CP329
In short: as §1

[14] = test system: CP335
In short: as §1

[15] = test system: DFO2036
In short: as §1

[16] = test system: DIV14
In short: as §1

[17] = test system: DIV17
In short: as §1

[18] = test system: DIV30
In short: as §1

[19] = test system: Dd2
In short: as §1

[20] = test system: ECU
In short: as §1

[21] = test system: FAB9
In short: as §1

[22] = test system: GB4
In short: as §1

[23] = test system: HB3
In short: as §1

[24] = test system: ICS
In short: as §1

[25] = test system: JCK
In short: as §1

[26] = test system: N140
In short: as §1

[27] = test system: P93_24
In short: as §1

[28] = test system: P94_40
In short: as §1

[29] = test system: PAD
In short: as §1

[30] = test system: PC15
In short: as §1

[31] = test system: PC26
In short: as §1

[32] = test system: PC49
In short: as §1

[33] = test system: SC27B
In short: as §1

[34] = test system: TAB109
In short: as §1

[35] = test system: TAB113
In short: as §1

[36] = test system: TAB165
In short: as §1

[37] = test system: W2
In short: as §1

Measured: Potency

O=C(O)[C@H]1C[C@@H](CP(=O)(O)O)CCN1
inactive: all assays above
